Hit rate of the full screen: of about 2,100 compounds, about 480 (23%) were called active. Not shown: some 5% with an inconclusive outcome.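 Rule for the calls: active = fitted curve reaches 40% activation at or below the top valid concentration, in every replicate test; inconclusive = replicate tests disagree on the call; inactive = the rest, including activity in the opposite direction.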 The list is a sample of the results. Results with a measured potency or affinity are listed apart.
Assay: activators raising PGC1a acetylation in cells, dose response, cell-based, cherry-picked samples, set 6 (AID 720513);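 note: cells made to overexpress flag tagged PGC1a plus GCN5 acetyltransferase by viral infection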
Conditions: U2OS PGC1a acetylation AlphaLISA, overnight, 0 = neutral, -100 = inhibitor control; series mostly up to 19.5 µM

outcome, inactive:
CN(C)S(=O)(=O)N1CCC(Cc2ccccc2)CC1
CCCOc1cccc(C(=O)Nc2cc(NC(=O)c3ccco3)ccc2OC)c1
CCCCNC(=O)c1ccc(CS(=O)(=O)c2ccccc2OC)o1
O=C(Nc1ccc(F)cc1)N1CC(=O)N2[C@@H](CO)[C@@H](c3ccc(-c4ccccc4)cc3)[C@@H]2C1
COc1ccc(-c2ccc(OC)cc2C(=O)O)cc1
CC(C)c1ccc(CNc2ccc([N+](=O)[O-])cn2)cc1
Cc1nc(NCCc2ccccc2)c2nnn(Cc3ccccc3Cl)c2n1
O=C(NC1CCCCCCC1O)c1ccccc1 (stereo unspecified)
CSc1ncccc1C(=O)N1CCN(C(=O)c2ccccc2)CC1
CO[C@@H]1CN(C)C(=O)c2cc(NC(C)=O)ccc2OC[C@@H](C)N(Cc2ccccc2C(=O)O)C[C@@H]1C
Cc1cc(SCC(=O)NC(=O)NCc2ccco2)nc2ccccc12
C=CCn1c(SCC(=O)NCc2ccccc2)nnc1-c1ccccc1O
COc1ccc(OC)c(Nc2ccc(C(=O)O)cc2[N+](=O)[O-])c1
COc1ccccc1/C=C/c1nc2ccc(OC(C)=O)cc2c(=O)o1
C[C@@H]1CN([C@@H](C)CO)C(=O)c2cc(NC(=O)c3ccncc3)ccc2O[C@@H](C)CCCCO[C@@H]1CN(C)Cc1ccncc1
CC(=O)Cc1nsc(NC(=O)c2cccc(F)c2)n1
CCCN1CCN(S(=O)(=O)c2ccc3c(c2)CC(C)N3C(=O)C2CC2)CC1 (stereo unspecified)
c1ccc2c(-c3nn4nnnc4c4ccccc34)cccc2c1
COCCCNC(=O)c1ccc(CSCc2ccc(C)cc2)o1
COc1cccc(NC(=O)N(C)C[C@@H]2OCc3ccccc3-c3c(n(C)c4ccccc34)C(=O)N([C@@H](C)CO)C[C@H]2C)c1
C[C@@H]1CN([C@H](C)CO)C(=O)c2cc(NC(=O)Cc3cn(C)c4ccccc34)ccc2O[C@@H]1CN(C)C(=O)Nc1ccccc1
COc1ccc(-c2cnc3c(c2)C(=O)N([C@H](C)CO)C[C@@H](C)[C@@H](CN(C)C(=O)Nc2c(C)noc2C)O3)cc1
O=C(C[C@@H]1CC[C@@H]2[C@H](COC[C@@H](O)CN2S(=O)(=O)c2ccc(Cl)cc2)O1)N[C@@H]1CCN(Cc2ccccc2)C1
CC(Nc1ccccc1)c1cc(Cl)ccc1O (stereo unspecified)
O=C(c1ccc(N2CCCC2=O)cc1)N1CCCCCC1
CO[C@H]1CN(C)C(=O)c2ccc(NC(=O)C3CCOCC3)cc2OC[C@@H](C)N(C)C[C@@H]1C
Cc1cc(F)cc(-c2cc(C(=O)NCc3ccccc3)[nH]n2)c1
COc1cc(NC(=O)CCN2CCN(C)CC2)cc(OC)c1
CCOc1c(Br)cc(/C=C2/SC(=O)N(CC(=O)N3CCCC3)C2=O)cc1OC
O=C1/C(=C\c2ccco2)SC(=S)N1Cc1ccccc1
CC(/C=C1\SC(=O)N(CCCC(=O)O)C1=O)=C\c1ccccc1
O=C(CCN1C(=O)/C(=C/c2ccccc2)SC1=S)NCCCN1CCOCC1
O=S(=O)(NCCSc1ccc(Cl)cc1)c1ccc(F)cc1
Cc1ccc(-c2ccc3c(c2)O[C@@H](CN(C)C(=O)C2CCCCC2)[C@H](C)CN([C@H](C)CO)S3(=O)=O)cc1
COc1ccc(NC(=O)N[C@H]2CC[C@H](CCn3cc(-c4ccccc4F)nn3)O[C@@H]2CO)cc1
O=C(O)c1cccn1Cc1ccccc1F
Cc1c(CNCCc2ccc(Cl)cc2)c(C(=O)O)c(C)n1-c1ccccc1
C[C@@H]1CCCCO[C@H](CN(C)Cc2ccc(C(F)(F)F)cc2)[C@H](C)CN([C@H](C)CO)C(=O)c2cc(NC(=O)Cc3ccccc3)ccc2O1
CC(C)NC(=O)c1c(O)c2ccccc2[nH]c1=O
COc1ccc(S(=O)(=O)N(C)C[C@@H]2Oc3ccc(NS(=O)(=O)c4cn(C)cn4)cc3C(=O)N([C@H](C)CO)C[C@@H]2C)cc1
CCOc1ccc(S(=O)(=O)/N=C(/Nc2ccc(C(C)=O)cc2)c2ccccc2)cc1
Cc1cc(NS(=O)(=O)c2ccc(NC(=O)CCCOc3ccccc3)cc2)no1
NC(=NC(=O)c1ccccc1)N1CCOCC1
Cc1ccccc1Nc1ncnc2c1cnn2-c1ccccc1
O=C(c1ccc(F)cc1)N(C(=O)c1ccc(F)cc1)c1ncccn1
O=S(=O)(c1ccc(Br)cc1)n1ccc2ccccc21
COC(=O)Nc1ccc(S(=O)(=O)N(CCO)CC(F)(F)C(F)F)cc1
Cc1cc(C(=O)OCC(=O)N(C)c2ccccc2)ccc1[N+](=O)[O-]
COC(=O)c1ccc(Cl)c(NC(C)=O)c1
CCOc1cc(CNC2CCCC2)cc(Cl)c1OCc1ccc(F)cc1
O=C(C[C@@H]1CC[C@@H](NS(=O)(=O)c2ccc(F)cc2)[C@H](CO)O1)N1CCN(c2ccccc2)CC1
O=C(C[C@H]1CC[C@@H](NS(=O)(=O)c2ccc(F)cc2)[C@H](CO)O1)N1CCN(c2ccccc2)CC1
C=CC[C@@H](CC(=O)N[C@@H](CO)Cc1ccccc1)C(=O)N[C@@H](COC(=O)[C@@H](CC=C)CC(=O)OC(C)(C)C)Cc1c[nH]c2ccccc12
COc1ccc(NC(=O)Nc2ccc3c(c2)CC(=O)N([C@H](C)CO)C[C@H](C)[C@@H](CN(C)CC2CCCCC2)O3)cc1
CNC(=O)COC(=O)c1cc(-c2ccco2)nc2ccccc12
Cc1nc(SCC(=O)OCc2ccccc2)c(C#N)c(-c2ccccc2)c1C(=O)Nc1ccccc1
COCC(=O)N1CC(=O)N2[C@@H](CO)[C@H](c3ccc(-c4ccncc4)cc3)[C@@H]2C1
O=C(Nc1cccc(OC(F)(F)F)c1)c1ccc(-c2cccnc2)c2ccoc12
O=C(NCc1cccc(Cl)c1)c1ccc(-n2ccnc2)c2ccoc12
CC(Oc1ccc2c3c(c(=O)oc2c1)CCC3)C(=O)N[C@@H](Cc1ccccc1)C(=O)O (stereo partly specified)
Nc1ncnc(NCc2ccc(F)cc2)c1[N+](=O)[O-]
O=C(C1CCCCC1)N1C[C@@H]2N[C@H](C1)C2c1ccc(-c2cccc(F)c2)cc1 (stereo partly specified)
COc1cccc(S(=O)(=O)N2C[C@@H]3N[C@H](C2)C3c2ccc(-c3ccccc3C)cc2)c1 (stereo partly specified)
N#Cc1cccc(-c2ccc([C@@H]3[C@@H]4CN(S(=O)(=O)c5ccc(-c6ccccc6)cc5)C[C@H]3N4)cc2)c1
COc1cccc(-c2ccc(C3[C@@H]4CN(C(=O)C5CC5)C[C@H]3N4)cc2)c1 (stereo partly specified)
N#Cc1ccc(-c2ccc([C@@H]3[C@@H]4CN(S(=O)(=O)c5ccc(-c6ccccc6)cc5)C[C@H]3N4)cc2)cc1
COc1ccccc1-c1ccc([C@@H]2[C@@H]3CN(S(=O)(=O)c4ccc(-c5ccccc5)cc4)C[C@H]2N3)cc1
O=S(=O)(c1ccc(-c2ccccc2)cc1)N1C[C@@H]2N[C@H](C1)[C@@H]2c1ccc(-c2cccnc2)cc1
C[C@@H]1CN([C@H](C)CO)C(=O)c2cc(/C=C/c3ccccc3)cnc2O[C@@H]1CN(C)Cc1cccnc1
COc1cc(CNCCN2CCOCC2)ccc1OCc1ccc(Cl)cc1Cl
C[C@@H]1CN([C@H](C)CO)C(=O)c2cc(C#Cc3ccccc3)cnc2O[C@@H]1CN(C)C(=O)c1ccccn1
O=C(CN1C(=O)C2CC=CCC2C1=O)Nc1nccs1 (stereo unspecified)
CN(C)CCCNC(=O)CC1C[C@H](C(=O)N2CCCCC2)[C@@]2(CCc3ccccc3)c3[nH]c4ccccc4c3CCN2C1=O (stereo partly specified)
COc1ccc(-n2c(C)c([N+](=O)[O-])c3ccc(O)c(CN(C)C)c32)cc1
COc1cc(O)c(C(CC(=O)N2CCOCC2)c2ccc(N(C)C)cc2)c(OC)c1 (stereo unspecified)
CNC[C@H]1Oc2ccc(NC(=O)CCN3CCOCC3)cc2C(=O)N([C@H](C)CO)C[C@H]1C
C=CCN(c1ccc(C(=O)Nc2ccc3c(c2)OCO3)cc1)S(C)(=O)=O
N#Cc1ccc(-c2ccc(C3[C@@H]4CN(S(=O)(=O)c5ccc(F)cc5)C[C@H]3N4)cc2)cc1 (stereo partly specified)
Cc1cccc(S(=O)(=O)N2C[C@@H]3N[C@H](C2)C3c2ccc(-c3ccccc3C)cc2)c1 (stereo partly specified)
CCCSc1nnc(Sc2nnnn2-c2ccccc2)s1
COc1ccc(CCN2C(=O)CC(C(C)c3ccccc3)C2=O)cc1OC (stereo unspecified)
COc1ccc(CCN2C(=O)c3[nH]nc(-c4ccccc4O)c3C2c2ccccc2)cc1OC (stereo unspecified)
CCCCN(C)Cc1c(C)[nH]c2ccccc2c1=O
CC1(Cc2ccc(Cl)cc2)C(=O)Nc2ccc(-c3cccnc3)cc21 (stereo unspecified)
COc1ccccc1-c1ccc([C@@H]2[C@@H](CO)N(C(C)=O)C23CN(C(C)=O)C3)cc1
CO[C@H]1CN(C)C(=O)c2ccc(NC(=O)c3ccc(-c4ccccc4)cc3)cc2OC[C@H](C)NC[C@@H]1C
CO[C@H]1CN(C)C(=O)c2cc(NC(=O)Nc3ccc(Cl)cc3)ccc2OC[C@H](C)NC[C@@H]1C
CC1CCCN(Cc2c(O)ccc3c4c(c(=O)oc23)CCCC4)C1 (stereo unspecified)
CCc1oc2c(C)c(O)ccc2c(=O)c1-c1ccc2ccccc2n1
N#Cc1ccc(Cn2c(=O)c(C#N)c3n(c2=O)CCC3)cc1
CC(C)Cn1cnc2c(N)nc3ccccc3c21

Source: PubChem BioAssay AID720513 (Broad Institute, 2013)
